Source: PubChem BioAssay AID1611 (NINDS Approved Drug Screening Program, 2009)

Assay: HSE-luciferase reporter activators – cell-based (AID 1611)
Details: human cells, HSE-luciferase heat shock reporter; stronger effect = higher value

SMILES	fold change
Nc1ccc(S(=O)(=O)Nc2cnc3ccccc3n2)cc1	1.17
CN(C)CCC=C1c2ccccc2C=Cc2ccccc21	0.63
CCOc1ccc(Cc2nccc3cc(OCC)c(OCC)cc23)cc1OCC	1.35
COc1cc(NS(=O)(=O)c2ccc(N)cc2)nc(OC)n1	0.93
CCOC(N)=O	0.87
O=C(O)c1cn(C2CC2)c2cc(N3CCNCC3)c(F)cc2c1=O	1.5
C[N+]1(C)C2CC[C@H]1CC(OC(=O)C(O)c1ccccc1)C2 (stereo not given in full)	1.16
CN1C(C(=O)Nc2ccccn2)=C(O)c2sccc2S1(=O)=O	0.84
CC(=O)OCC1=C(C(=O)O)N2C(=O)[C@@H](NC(=O)CSc3ccncc3)[C@H]2SC1	0.82
COc1ccccc1OCC(O)CO (stereo not given)	1
CC(CN1c2ccccc2Sc2ccccc21)N(C)C (stereo not given)	0.91
CCC(=O)c1ccc2c(c1)N(CC(C)N(C)C)c1ccccc1S2 (stereo not given)	0.88
CC(=O)OCC1=C(C(=O)O)N2C(=O)[C@@H](NC(=O)Cc3cccs3)[C@H]2SC1	1.09
CCCCCC(=O)O[C@]1(C(C)=O)CCC2C3CCC4=CC(=O)CC[C@]4(C)C3CC[C@@]21C (stereo not given in full)	1.47
CCCC(CCC)C(=O)O	0.91
Cc1cc(C)nc(NS(=O)(=O)c2ccc(N)cc2)n1	1.02
CC(=O)O[C@H]1C[C@@]2(C)[C@@H](C[C@@H](O)C3[C@]2(C)CC[C@H]2[C@H](C)[C@H](O)CC[C@]32C)/C1=C(/CCC=C(C)C)C(=O)O (stereo not given in full)	1
NCCCCC(N)C(=O)NC(Cc1ccc(O)cc1)C(=O)NC(CCCCN)C(=O)O (stereo not given)	0.95
C[C@](N)(Cc1ccc(O)c(O)c1)C(=O)O	0.74
O=C1c2cccc(O)c2C(=O)c2c(O)cccc21	0.86

SMILES	fold change
CCN(CC)CCNC(=O)c1cc(Br)c(N)cc1OC	1.36
C#CCN(C)Cc1ccccc1	1.01
CC(=O)OCC(=O)[C@@]1(O)CCC2C3CCC4=CC(=O)CC[C@]4(C)C3C(=O)C[C@@]21C (stereo not given in full)	0.62
c1ccc2[nH]c(-c3cscn3)nc2c1	0.81
CC12CC3CC(C)(C1)CC(N)(C3)C2	0.96
Oc1c(I)cc(I)c2cccnc12	1.19
C=C(C)[C@H]1CC=C(C(=O)O)CC1	1.32
N[C@@H]1CONC1=O	1.23
NC(N)=N/N=C\c1c(Cl)cccc1Cl	0.39
CO[C@@H]1[C@@H](O[C@@H]2O[C@H](C)[C@@H](O[C@H]3C[C@@](C)(O)[C@H](O)[C@H](C)O3)[C@H](N(C)C)[C@H]2O)[C@@H](CC=O)C[C@@H](C)[C@@H](O[C@H]2CC[C@H](N(C)C)[C@@H](C)O2)/C=C/C=C/C[C@H](C)OC(=O)C[C@H]1O	62.6
C#C[C@]1(OC(C)=O)CCC2C3CCC4=CC(=O)CC[C@@H]4C3CC[C@@]21C (stereo not given in full)	0.92
C[n+]1c2cc(N)ccc2cc2ccc(N)cc21	1.45
COC(=O)Nc1nc2ccc(Sc3ccccc3)cc2[nH]1	0.92
CC(=O)O[C@]1(C(C)=O)CCC2C3C=C(Cl)C4=CC(=O)[C@@H]5C[C@@H]5[C@]4(C)C3CC[C@@]21C (stereo not given in full)	9.01
CCC(=O)O[C@H]1[C@H](O[C@@H]2[C@@H](C)[C@H](O[C@H]3C[C@@](C)(OC)[C@@H](O)[C@H](C)O3)[C@@H](C)C(=O)O[C@H](CC)[C@@](C)(O)[C@H](O)[C@@H](C)C(=O)[C@H](C)C[C@@]2(C)O)O[C@H](C)C[C@@H]1N(C)C	1.55
Cc1ccccc1N1C(=O)c2cc(S(N)(=O)=O)c(Cl)cc2NC1C (stereo not given)	0.83
CC(CN(C)C)CN1c2ccccc2CCc2ccccc21 (stereo not given)	1.16
CC(=O)Oc1ccc2c(c1)CCC1C2CC[C@@]2(C)C1CC[C@@H]2OC(C)=O (stereo not given in full)	1.07
Cc1cc(C(C)(C)C)cc(C)c1CC1=NCCN1	1.28
CC(=C(CCOP(=O)(O)O)SC(=O)c1ccccc1)N(C=O)Cc1cnc(C)nc1N	0.96
